Laboratory results taken from PubChem BioAssay AID1310 (The Scripps Research Institute Molecular Screening Center, 2008).
This is one part of the list. A number with no mark means an inactive call. The source made the active and inactive calls.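 Rule for the calls: active = inhibition above the mean of solvent-only control wells plus 3 SD, set per campaign (cut at about 25% in these data); inactive = the rest.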

Test: blockers of IL-6 STAT3 transcription – U3A cells, luciferase, luminescence, triplicate, counter-screen for STAT1 inhibitor project (AID 1310);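 note: 0% = IL-6 plus DMSO and 100% = IL-6 plus nifuroxazide control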
Conditions: IL-6 STAT3 luciferase reporter, at 5.7 µM, active compounds read high, cells lacking STAT1

SMILES	inhibition
COc1ccc(C(=O)Nc2ccccc2C(=O)N/N=C/c2ccccc2OC)cc1	-7.2%
COC(=O)C1=CN(Cc2ccc(OC)c(OC)c2)C=C(C(=O)OC)C1c1cccs1	-3.35%
NS(=O)(=O)c1cccc(NC(=O)CSc2nc3ccccc3n2-c2ccccc2)c1	-2.95%
Cc1ccc(C2=Nc3c(ccc4ccccc34)C(c3ccncc3)=NN2)cc1	-38.9%
C[C@@H]1C[C@@H]2O[C@H]2/C=C\C=C\C(=O)Cc2c(Cl)c(O)cc(O)c2C(=O)O1	70% (active)
CCOC(=O)N1CCN(C(=O)CSc2nnc(-c3c[nH]c4ccccc34)n2CCOC)CC1	-4.2%
O=C(CCl)N(Cc1cccc([N+](=O)[O-])c1)c1cccc(Cl)c1	47% (active)
CCOC(=O)C(=CNc1cccc(C)n1)C(=O)OCC	9.3%
CCOC(=O)N1CCN(C(=O)C2CCN(c3ncnc4c3sc3cccc(F)c34)CC2)CC1	4.65%
COc1ccc(C2CC(c3cccs3)=NN2c2nc(C)c(C(C)=O)s2)cc1OC (stereo not given)	13.4%
